# Measurements: publication PMC7862700, “An all-to-all approach to the identification of sequence-specific readers for epigenetic DNA modifications on cytosine”
# Tests used:
# Experiment in all cases: DAPPL (digital affinity profiling via proximity ligation, sequencing); 10 mM Tris-HCl pH 7.5, 50 mM NaCl, 1 mM DTT, 4% glycerol, room temperature, 30 min; GST-TFs on glutathione beads, 16-mer random dsDNA library, 0.1% formaldehyde crosslink after washing; high values mean tight binding
# FLI1 = biological target: T1, FLI1 (Homo sapiens, UniProt Q01543 1-452); conditions: protein: recombinant; tags: N-terminal GST; dsDNA, one strand shown
# T1 sequence: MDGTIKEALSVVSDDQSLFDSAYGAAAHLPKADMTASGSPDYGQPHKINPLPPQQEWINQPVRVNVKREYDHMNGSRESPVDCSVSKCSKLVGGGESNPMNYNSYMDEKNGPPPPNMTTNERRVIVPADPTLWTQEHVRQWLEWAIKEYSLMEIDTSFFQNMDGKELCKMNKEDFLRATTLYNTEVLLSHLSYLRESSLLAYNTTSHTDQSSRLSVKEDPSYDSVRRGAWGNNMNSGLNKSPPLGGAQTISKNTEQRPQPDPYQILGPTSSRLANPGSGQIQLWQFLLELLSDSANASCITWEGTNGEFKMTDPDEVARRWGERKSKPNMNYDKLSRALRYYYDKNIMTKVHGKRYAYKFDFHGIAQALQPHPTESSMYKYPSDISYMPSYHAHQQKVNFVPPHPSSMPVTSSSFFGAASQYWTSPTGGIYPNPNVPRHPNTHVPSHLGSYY
# In short: (§1)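 Human transcription factors fused to GST were expressed in yeast, captured on glutathione beads, given DNA barcodes and pooled with a GST-only negative control. Pools were incubated with 200 nmole of a 16-mer random double-stranded DNA library in Tris/NaCl/DTT/glycerol buffer at room temperature for 30 min. They were then washed, crosslinked with 0.1% formaldehyde, proximity-ligated (BsaI/T4 ligase, 1 h, 37 °C), PCR-amplified and sequenced on an Illumina NextSeq500. Binding signal is each 6-mer's read frequency for a factor divided by its frequency for the GST control.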
# ELK1 = biological target: T2, ELK1 (Homo sapiens, UniProt P19419 1-428); conditions: protein: recombinant; tags: N-terminal GST; dsDNA, one strand shown
# T2 sequence: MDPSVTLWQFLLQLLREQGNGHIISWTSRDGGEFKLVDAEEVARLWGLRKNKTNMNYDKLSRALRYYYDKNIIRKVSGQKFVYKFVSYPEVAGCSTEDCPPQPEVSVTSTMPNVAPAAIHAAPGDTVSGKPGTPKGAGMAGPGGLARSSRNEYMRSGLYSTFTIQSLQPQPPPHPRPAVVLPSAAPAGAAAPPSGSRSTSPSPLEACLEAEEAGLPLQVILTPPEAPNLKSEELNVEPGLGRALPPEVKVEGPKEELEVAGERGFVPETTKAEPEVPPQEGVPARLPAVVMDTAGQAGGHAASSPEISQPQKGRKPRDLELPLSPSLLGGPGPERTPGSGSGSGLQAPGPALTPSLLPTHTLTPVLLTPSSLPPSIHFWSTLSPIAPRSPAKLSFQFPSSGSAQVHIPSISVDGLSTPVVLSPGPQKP
# In short: as §1
# GABPA = biological target: T3, GABPA (Homo sapiens, UniProt Q06546 1-454); conditions: protein: recombinant; tags: N-terminal GST; dsDNA, one strand shown
# T3 sequence: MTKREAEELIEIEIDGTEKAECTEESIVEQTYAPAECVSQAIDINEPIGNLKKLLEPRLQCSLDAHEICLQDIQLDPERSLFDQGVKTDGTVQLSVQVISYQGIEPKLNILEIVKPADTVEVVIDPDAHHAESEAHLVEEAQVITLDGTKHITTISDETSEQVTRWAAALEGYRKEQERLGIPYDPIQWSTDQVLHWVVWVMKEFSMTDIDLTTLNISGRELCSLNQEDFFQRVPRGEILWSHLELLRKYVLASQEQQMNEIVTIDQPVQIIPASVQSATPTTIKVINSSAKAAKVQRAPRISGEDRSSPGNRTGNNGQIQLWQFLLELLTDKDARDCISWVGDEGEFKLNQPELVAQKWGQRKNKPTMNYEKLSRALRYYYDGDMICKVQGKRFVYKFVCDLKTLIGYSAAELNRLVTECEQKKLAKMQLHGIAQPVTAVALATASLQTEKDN
# In short: as §1
# ERG = biological target: T4, ERG (Homo sapiens, UniProt P11308 1-479); conditions: protein: recombinant; tags: N-terminal GST; dsDNA, one strand shown
# T4 sequence: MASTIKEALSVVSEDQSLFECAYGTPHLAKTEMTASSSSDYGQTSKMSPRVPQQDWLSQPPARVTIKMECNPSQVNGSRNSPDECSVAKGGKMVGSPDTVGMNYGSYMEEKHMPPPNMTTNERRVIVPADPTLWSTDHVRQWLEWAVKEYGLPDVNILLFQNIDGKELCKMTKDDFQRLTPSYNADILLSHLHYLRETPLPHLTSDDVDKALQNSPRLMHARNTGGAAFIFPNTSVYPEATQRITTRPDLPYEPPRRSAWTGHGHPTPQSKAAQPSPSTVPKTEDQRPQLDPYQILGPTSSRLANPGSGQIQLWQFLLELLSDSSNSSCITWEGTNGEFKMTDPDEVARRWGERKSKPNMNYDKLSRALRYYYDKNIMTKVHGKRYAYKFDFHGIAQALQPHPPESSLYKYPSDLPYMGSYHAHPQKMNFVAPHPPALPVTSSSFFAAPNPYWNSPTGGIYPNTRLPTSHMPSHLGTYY
# In short: as §1
# ELF1 = ELF1 (Homo sapiens, UniProt P32519 1-619); conditions: protein: recombinant; tags: N-terminal GST; dsDNA, one strand shown
# ELF1, sequence (P32519 whole entry): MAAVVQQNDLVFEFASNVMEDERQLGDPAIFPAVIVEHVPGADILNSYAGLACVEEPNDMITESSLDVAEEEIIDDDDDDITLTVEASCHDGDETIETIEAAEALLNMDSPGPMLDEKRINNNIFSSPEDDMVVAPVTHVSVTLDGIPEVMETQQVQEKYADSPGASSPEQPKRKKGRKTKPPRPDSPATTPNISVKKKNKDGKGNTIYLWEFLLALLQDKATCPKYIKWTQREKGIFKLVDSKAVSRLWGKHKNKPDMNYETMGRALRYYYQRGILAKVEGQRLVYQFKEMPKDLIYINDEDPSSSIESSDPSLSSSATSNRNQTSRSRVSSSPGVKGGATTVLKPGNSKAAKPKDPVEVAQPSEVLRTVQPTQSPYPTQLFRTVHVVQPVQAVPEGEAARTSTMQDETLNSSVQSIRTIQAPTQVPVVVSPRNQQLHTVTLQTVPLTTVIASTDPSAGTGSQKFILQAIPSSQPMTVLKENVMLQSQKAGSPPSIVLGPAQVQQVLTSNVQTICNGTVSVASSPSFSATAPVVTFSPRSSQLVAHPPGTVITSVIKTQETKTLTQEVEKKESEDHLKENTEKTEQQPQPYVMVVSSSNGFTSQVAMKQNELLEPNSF
# In short: as §1
# EHF = biological target: T5, EHF (Homo sapiens, UniProt Q9NZC4 1-300); conditions: protein: recombinant; tags: N-terminal GST; dsDNA, one strand shown
# T5 sequence: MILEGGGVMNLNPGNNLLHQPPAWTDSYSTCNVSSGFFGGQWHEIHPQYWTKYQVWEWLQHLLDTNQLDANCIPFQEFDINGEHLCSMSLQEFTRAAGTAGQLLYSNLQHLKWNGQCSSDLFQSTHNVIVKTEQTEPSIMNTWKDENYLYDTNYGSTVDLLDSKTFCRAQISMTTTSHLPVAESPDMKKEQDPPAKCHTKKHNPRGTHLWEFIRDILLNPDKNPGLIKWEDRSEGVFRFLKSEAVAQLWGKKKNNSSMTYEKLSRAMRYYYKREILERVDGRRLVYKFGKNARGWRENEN
# In short: as §1
# SPI1 = SPI1 (Homo sapiens, UniProt P17947 1-270); conditions: protein: recombinant; tags: N-terminal GST; dsDNA, one strand shown
# In short: as §1
# SPIB = SPIB (Homo sapiens, UniProt Q01892 1-262); conditions: protein: recombinant; tags: N-terminal GST; dsDNA, one strand shown
# SPIB, sequence (Q01892 whole entry): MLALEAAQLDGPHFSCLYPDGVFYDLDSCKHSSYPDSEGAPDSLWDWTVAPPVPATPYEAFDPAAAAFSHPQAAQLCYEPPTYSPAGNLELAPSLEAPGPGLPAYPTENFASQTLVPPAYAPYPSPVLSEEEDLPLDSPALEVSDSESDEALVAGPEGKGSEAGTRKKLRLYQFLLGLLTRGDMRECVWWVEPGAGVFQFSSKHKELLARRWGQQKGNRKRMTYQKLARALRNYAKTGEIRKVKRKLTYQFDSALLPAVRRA
# In short: as §1
# ELK3 = biological target: T6, ELK3 (Homo sapiens, UniProt P41970 1-407); conditions: protein: recombinant; tags: N-terminal GST; dsDNA, one strand shown
# T6 sequence: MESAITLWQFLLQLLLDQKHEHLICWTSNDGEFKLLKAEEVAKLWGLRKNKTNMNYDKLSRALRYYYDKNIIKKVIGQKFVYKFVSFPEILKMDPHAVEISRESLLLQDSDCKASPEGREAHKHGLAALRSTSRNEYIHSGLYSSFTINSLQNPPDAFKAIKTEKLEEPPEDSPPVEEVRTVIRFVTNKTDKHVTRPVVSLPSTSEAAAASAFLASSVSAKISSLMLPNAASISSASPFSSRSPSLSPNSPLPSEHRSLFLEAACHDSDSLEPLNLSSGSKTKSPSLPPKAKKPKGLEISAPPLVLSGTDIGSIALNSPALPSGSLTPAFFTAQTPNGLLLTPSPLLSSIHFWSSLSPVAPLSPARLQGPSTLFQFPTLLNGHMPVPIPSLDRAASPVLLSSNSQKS
# In short: as §1
# FEV = biological target: T7, FEV (Homo sapiens, UniProt Q99581 1-238); conditions: protein: recombinant; tags: N-terminal GST; dsDNA, one strand shown
# T7 sequence: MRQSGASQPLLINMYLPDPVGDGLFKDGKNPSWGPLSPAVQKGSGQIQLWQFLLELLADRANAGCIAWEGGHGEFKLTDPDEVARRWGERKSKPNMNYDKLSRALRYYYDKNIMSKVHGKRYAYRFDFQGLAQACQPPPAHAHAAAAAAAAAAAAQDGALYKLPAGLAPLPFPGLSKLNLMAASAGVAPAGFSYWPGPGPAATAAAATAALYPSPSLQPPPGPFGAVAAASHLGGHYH
# In short: as §1
# ETV5 = ETV5 (Homo sapiens, UniProt P41161 1-510); conditions: protein: recombinant; tags: N-terminal GST; dsDNA, one strand shown
# ETV5, sequence (P41161 whole entry): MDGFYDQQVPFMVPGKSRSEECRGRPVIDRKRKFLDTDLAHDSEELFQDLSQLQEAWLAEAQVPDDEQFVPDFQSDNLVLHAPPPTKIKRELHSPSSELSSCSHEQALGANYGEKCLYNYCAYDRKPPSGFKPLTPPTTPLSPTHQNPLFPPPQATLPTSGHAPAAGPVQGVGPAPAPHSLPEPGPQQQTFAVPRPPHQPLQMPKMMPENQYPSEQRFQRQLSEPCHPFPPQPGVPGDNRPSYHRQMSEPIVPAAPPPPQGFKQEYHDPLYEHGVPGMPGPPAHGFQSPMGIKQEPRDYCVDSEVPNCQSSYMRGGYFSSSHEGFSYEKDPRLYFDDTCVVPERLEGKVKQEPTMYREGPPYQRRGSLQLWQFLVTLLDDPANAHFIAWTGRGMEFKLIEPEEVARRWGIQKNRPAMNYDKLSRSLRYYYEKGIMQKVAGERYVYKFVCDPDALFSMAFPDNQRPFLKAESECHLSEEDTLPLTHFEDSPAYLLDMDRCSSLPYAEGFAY
# In short: as §1
# HSF1 = HSF1 (Homo sapiens, UniProt Q00613 1-529); conditions: protein: recombinant; tags: N-terminal GST; chain copies: 3; dsDNA, one strand shown
# HSF1, sequence (Q00613 whole entry): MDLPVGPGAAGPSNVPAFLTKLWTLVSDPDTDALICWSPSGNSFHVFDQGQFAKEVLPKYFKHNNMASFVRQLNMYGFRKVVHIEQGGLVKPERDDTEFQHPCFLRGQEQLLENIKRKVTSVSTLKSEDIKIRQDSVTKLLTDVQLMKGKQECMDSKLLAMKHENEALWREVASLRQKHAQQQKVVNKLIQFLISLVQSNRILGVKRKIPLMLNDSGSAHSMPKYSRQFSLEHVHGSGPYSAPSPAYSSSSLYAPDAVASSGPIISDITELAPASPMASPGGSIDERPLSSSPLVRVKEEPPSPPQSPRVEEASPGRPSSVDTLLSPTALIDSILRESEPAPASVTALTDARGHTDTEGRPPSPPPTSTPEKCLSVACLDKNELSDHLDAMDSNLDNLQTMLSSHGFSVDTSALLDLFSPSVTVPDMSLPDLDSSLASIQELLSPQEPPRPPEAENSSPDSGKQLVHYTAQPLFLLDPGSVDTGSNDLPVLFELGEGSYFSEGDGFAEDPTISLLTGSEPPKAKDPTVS
# In short: as §1
# SPIC = biological target: T8, SPIC (Homo sapiens, UniProt Q8N5J4 1-248); conditions: protein: recombinant; tags: N-terminal GST; dsDNA, one strand shown
# T8 sequence: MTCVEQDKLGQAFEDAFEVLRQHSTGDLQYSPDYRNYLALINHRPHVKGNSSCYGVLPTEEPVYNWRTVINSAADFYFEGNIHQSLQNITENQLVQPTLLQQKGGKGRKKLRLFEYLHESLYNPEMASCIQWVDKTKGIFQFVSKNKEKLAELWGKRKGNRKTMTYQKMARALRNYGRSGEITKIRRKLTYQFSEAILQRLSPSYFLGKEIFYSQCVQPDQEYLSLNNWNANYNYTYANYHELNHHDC
# In short: as §1
# ELF4 = ELF4 (Homo sapiens, UniProt Q99607 1-663); conditions: protein: recombinant; tags: N-terminal GST; dsDNA, one strand shown
# ELF4, sequence (Q99607 whole entry): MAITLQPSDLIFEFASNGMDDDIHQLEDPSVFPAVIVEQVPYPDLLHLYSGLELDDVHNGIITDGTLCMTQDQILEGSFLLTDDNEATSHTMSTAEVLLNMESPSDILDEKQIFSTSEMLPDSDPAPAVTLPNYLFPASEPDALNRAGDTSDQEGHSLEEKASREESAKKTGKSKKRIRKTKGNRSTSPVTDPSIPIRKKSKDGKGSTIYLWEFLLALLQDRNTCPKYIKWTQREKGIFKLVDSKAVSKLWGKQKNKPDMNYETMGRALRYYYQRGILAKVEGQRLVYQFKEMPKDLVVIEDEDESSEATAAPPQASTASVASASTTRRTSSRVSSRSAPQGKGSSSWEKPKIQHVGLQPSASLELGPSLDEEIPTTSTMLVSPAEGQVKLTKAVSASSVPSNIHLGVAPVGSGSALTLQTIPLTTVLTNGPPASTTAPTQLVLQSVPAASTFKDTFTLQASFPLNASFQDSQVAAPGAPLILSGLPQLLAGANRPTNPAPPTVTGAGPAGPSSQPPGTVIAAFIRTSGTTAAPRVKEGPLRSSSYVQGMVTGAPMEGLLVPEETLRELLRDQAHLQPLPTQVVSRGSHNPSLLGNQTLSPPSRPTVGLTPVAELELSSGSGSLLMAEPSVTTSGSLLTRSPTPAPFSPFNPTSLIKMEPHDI
# In short: as §1
# ELK4 = biological target: T9, ELK4 (Homo sapiens, UniProt P28324-2 1-405); conditions: protein: recombinant; tags: N-terminal GST; dsDNA, one strand shown
# T9 sequence: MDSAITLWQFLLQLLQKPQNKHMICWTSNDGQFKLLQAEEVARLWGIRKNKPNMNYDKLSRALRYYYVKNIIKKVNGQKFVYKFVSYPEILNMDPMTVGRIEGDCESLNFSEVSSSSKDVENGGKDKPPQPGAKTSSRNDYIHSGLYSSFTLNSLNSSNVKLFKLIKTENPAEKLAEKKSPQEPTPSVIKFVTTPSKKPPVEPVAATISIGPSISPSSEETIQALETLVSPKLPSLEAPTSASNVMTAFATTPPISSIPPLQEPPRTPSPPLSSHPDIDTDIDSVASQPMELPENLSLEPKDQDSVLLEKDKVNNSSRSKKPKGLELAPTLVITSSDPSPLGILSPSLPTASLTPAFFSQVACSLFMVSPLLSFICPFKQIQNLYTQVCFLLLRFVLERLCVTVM
# In short: as §1
# ETV2 = biological target: T10, ETV2 (Homo sapiens, UniProt O00321 1-342); conditions: protein: recombinant; tags: N-terminal GST; dsDNA, one strand shown
# T10 sequence: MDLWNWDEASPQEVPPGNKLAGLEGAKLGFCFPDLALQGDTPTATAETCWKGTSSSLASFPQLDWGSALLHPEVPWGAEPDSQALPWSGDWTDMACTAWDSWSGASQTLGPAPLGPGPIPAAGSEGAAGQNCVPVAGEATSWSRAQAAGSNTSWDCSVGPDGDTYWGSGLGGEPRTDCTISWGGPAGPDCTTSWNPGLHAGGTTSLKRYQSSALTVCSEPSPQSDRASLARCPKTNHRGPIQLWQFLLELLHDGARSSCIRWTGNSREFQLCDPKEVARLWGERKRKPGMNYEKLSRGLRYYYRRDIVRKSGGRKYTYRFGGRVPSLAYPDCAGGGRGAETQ
# In short: as §1
# ELF3 = biological target: T11, ELF3 (Homo sapiens, UniProt P78545 1-371); conditions: protein: recombinant; tags: N-terminal GST; dsDNA, one strand shown
# T11 sequence: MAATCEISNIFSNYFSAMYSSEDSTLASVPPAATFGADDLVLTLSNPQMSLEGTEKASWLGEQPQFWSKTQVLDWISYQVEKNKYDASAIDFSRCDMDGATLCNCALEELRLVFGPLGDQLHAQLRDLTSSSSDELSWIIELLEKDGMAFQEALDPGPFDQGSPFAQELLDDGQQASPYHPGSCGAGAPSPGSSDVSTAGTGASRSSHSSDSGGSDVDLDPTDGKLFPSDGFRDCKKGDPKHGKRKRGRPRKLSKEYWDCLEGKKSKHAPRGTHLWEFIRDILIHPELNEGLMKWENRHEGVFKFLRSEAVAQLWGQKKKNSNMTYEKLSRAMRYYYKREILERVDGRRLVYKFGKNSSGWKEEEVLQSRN
# In short: as §1
# CRX = CRX (Homo sapiens, UniProt O43186 1-299); conditions: protein: recombinant; tags: N-terminal GST; dsDNA, one strand shown
# CRX, sequence (O43186 whole entry): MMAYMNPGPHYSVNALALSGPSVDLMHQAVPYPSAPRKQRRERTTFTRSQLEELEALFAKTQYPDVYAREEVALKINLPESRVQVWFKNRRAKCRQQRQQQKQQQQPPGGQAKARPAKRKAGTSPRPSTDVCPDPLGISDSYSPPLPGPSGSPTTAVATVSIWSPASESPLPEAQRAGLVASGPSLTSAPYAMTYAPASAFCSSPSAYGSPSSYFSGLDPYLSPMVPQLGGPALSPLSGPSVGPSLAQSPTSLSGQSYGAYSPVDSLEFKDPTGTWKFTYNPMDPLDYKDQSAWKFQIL
# In short: as §1
# ETV1 = ETV1 (Homo sapiens, UniProt P50549 1-477); conditions: protein: recombinant; tags: N-terminal GST; dsDNA, one strand shown
# ETV1, sequence (P50549 whole entry): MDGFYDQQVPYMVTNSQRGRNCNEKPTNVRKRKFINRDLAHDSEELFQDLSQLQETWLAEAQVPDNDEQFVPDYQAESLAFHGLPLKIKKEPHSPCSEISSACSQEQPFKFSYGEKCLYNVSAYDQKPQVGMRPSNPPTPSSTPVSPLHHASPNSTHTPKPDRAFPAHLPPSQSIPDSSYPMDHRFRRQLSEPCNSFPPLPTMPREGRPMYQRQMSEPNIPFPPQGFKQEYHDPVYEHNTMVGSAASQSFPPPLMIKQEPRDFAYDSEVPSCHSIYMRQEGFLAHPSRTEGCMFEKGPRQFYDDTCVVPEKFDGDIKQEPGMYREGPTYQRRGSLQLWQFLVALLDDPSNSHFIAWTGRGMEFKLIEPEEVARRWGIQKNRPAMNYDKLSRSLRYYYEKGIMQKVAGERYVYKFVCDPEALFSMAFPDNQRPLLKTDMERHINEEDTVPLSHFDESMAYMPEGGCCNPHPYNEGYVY
# In short: as §1
sequence,measurement,setting,value
TTGCTT,binding signal,FLI1,"1.32 fold enrichment (6-mer frequency, TF over GST control)"
same,binding signal,ELK1,"1.15 fold enrichment (6-mer frequency, TF over GST control)"
same,binding signal,GABPA,"1.36 fold enrichment (6-mer frequency, TF over GST control)"
same,binding signal,ERG,"1.3 fold enrichment (6-mer frequency, TF over GST control)"
same,binding signal,ELF1,"1.21 fold enrichment (6-mer frequency, TF over GST control)"
same,binding signal,EHF,"1.2 fold enrichment (6-mer frequency, TF over GST control)"
same,binding signal,SPI1,"1.29 fold enrichment (6-mer frequency, TF over GST control)"
same,binding signal,SPIB,"1.35 fold enrichment (6-mer frequency, TF over GST control)"
same,binding signal,ELK3,"1.26 fold enrichment (6-mer frequency, TF over GST control)"
same,binding signal,FEV,"1.16 fold enrichment (6-mer frequency, TF over GST control)"
same,binding signal,ETV5,"1.24 fold enrichment (6-mer frequency, TF over GST control)"
same,binding signal,HSF1,"1.1 fold enrichment (6-mer frequency, TF over GST control)"
same,binding signal,SPIC,"1.38 fold enrichment (6-mer frequency, TF over GST control)"
same,binding signal,ELF4,"1.24 fold enrichment (6-mer frequency, TF over GST control)"
same,binding signal,ELK4,"1.24 fold enrichment (6-mer frequency, TF over GST control)"
same,binding signal,ETV2,"1.16 fold enrichment (6-mer frequency, TF over GST control)"
same,binding signal,ELF3,"1.31 fold enrichment (6-mer frequency, TF over GST control)"
same,binding signal,CRX,"1.24 fold enrichment (6-mer frequency, TF over GST control)"
same,binding signal,ETV1,"1.25 fold enrichment (6-mer frequency, TF over GST control)"
